Records with an inconclusive call do not appear. Calls of active or inactive are those of the source.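 How the source made its calls, unless noted: active means viability at or below 30% in both replicate assays; inconclusive means viability at or below 30% in just one of the two assays; inactive means the rest.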

Here are results for five compounds from PubChem BioAssay.

Assay [1] can be described thus: Her2 expression decrease, cell viability multiplex – SKBR3 breast tumor cells, AlphaScreen, ATP viability, primary screen (AID 461;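 active means Her2 level under about 52% in both replicate screens, with viability over 70% of control, limit read from the data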;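 on Her2 level: lower value means less Her2 protein in the cells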;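 on viability: percent of carrier control wells set as 100% viability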). The note with it: SKBR3 Her2 protein level, 18-24 h, measured here: SKBR3 viability, ATP luminescence, at 10 µM.
The target in assay [2] is Receptor tyrosine-protein kinase erbB-2 (Homo sapiens) (UniProt P04626). The assay is described as above. The conditions noted are these: 18-24 h, at 10 µM, stronger effect = lower value.
Sequence of Receptor tyrosine-protein kinase erbB-2 (Homo sapiens) (P04626 whole entry, looked up): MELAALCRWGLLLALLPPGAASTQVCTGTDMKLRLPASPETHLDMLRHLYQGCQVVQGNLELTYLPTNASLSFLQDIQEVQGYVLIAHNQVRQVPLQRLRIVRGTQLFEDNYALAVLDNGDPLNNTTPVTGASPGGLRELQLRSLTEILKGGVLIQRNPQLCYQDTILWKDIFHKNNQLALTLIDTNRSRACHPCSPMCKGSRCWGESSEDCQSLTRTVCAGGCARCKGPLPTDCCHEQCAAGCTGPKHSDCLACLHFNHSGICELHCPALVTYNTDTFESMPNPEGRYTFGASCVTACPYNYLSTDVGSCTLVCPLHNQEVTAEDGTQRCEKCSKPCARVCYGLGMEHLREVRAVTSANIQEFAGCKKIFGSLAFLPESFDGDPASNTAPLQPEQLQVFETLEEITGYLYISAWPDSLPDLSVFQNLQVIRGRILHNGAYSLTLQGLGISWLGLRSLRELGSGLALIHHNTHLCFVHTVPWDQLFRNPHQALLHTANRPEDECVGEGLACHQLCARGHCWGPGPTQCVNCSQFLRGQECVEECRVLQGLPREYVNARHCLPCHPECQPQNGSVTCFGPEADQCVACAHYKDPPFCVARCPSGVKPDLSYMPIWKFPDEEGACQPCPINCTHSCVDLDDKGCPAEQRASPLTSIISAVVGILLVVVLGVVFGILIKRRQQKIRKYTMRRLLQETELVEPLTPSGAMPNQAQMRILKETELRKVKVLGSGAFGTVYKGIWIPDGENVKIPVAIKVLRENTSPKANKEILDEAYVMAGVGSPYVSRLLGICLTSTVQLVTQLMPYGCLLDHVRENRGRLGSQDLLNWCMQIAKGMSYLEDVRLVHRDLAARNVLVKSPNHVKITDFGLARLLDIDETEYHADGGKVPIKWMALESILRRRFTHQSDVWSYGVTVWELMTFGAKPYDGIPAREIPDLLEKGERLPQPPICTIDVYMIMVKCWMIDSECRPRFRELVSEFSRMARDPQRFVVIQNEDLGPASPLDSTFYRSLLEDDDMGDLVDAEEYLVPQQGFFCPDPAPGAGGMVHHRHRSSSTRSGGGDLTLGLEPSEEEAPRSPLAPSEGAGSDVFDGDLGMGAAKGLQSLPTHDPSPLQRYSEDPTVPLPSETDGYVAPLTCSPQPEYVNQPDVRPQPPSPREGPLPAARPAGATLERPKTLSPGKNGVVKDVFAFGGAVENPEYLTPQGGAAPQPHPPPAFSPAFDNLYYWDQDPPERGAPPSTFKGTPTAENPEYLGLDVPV
Assay [3] is described as follows: reduced viability of SK-BR-3 breast cancer cells – cell-based, 24 h, human, pilot screen (AID 572;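 active means viability at or below 10% of carrier control in both of two separate runs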;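 further: compound exposure lasted between 18 and 24 h rather than exactly 24 h; 100% = carrier-treated control wells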). The note with it: SK-BR-3 viability, CellTiter-Glo luminescence, at 10 µM, stronger effect = lower value.
The nature of assay [4]: HUVEC growth inhibition – cell-based, human, primary screen (AID 575).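 Further: 100% = median of untreated cell wells with 0.1% DMSO on each plate.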 The conditions noted are these: HUVEC proliferation, CellTiter-Glo luminescence, 72 h; at 10 µM; stronger effect = lower value.
Assay [5] can be described thus: H69AR cell proliferation blockers – human, duplicate replicates, primary screen (AID 580;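 active means viability at or under a set limit in both replicates, limit being median viability minus 3 SD, cut at about 48% in these data, passing the limit was not always enough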;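 further: 100% = mean luminescence of untreated wells and 0% = no signal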). The conditions noted are these: H69AR lung tumor cells viability, ATP luminescence, 72 h; at 10 µM; stronger effect = lower value.
The nature of assay [6]: MRP1 drug-resistance reversers in H69AR cells – cell-based, doxorubicin co-treatment, pilot screen (AID 601;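 active means viability loss from added drug above about 55%, and viability with drug at most 40%, in both replicates, limit read from the data, passing the limit was not always enough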). The conditions noted are these: CellTiter-Glo, 72 h, at 10 µM; for differential viability (reversal): stronger effect = higher value.
Assay [7] can be described thus: yeast transport mutant growth inhibition pilot in 384-well plates, post-Golgi transport modulator project (AID 636; in the data active means inhibition above about 31%). The note with it: absorbance 615 nm, about 18 h, stronger effect = higher value.
Assay [8] can be described thus: growth suppression of yeast trafficking mutant, preliminary HTS, modulators of trafficking downstream of Golgi apparatus project, 1536-format plate, OD 615 nm (AID 637; in the data active means inhibition above about 30%). The conditions noted are these: yeast transport mutant growth, absorbance 615 nm, 18 h; stronger effect = higher value.
Assay [9] is described as follows: S. cerevisiae growth inhibition in permissive medium (OD615), pilot counter-assay for S. cerevisiae lifespan shortening project, permissive growth control (AID 705;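 active means growth inhibition above 25% in both replicates, a cutoff set 3 SD above the mean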). The note with it: OD615, 24 h, at 10 µM, stronger effect = higher value.
Assay [10] is described as follows: S. cerevisiae growth inhibition in restrictive medium, OD615, pilot screen, restrictive growth control, yeast lifespan reduction project (AID 706;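 active means growth inhibition above a set limit, 3 SD over mean compound inhibition, in both replicates, cut at about 43% in these data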;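 further: modified DeaD lifespan yeast strain shifted to restrictive glucose medium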). The conditions noted are these: OD615, 48 h, at 10 µM, stronger effect = higher value.
Assay [11] is described as follows: doxorubicin toxicity protection in MRP-1 cells – H69AR cells, CellTiter-Glo, duplicate, MRP-1 activator project, pilot screen (AID 807;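 active means viability increase at or above a cutoff of the median across tested compounds plus 3 SD, cut at about 8.5% in these data, passing the limit was not always enough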;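 further: compound pretreatment 18-22 h then 72 h combined with doxorubicin; 0% = doxorubicin alone and 100% = vehicle without doxorubicin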). The note with it: H69AR viability with doxorubicin, CellTiter-Glo luminescence; at 10 µM; stronger effect = higher value.
Assay [12] is described as follows: viability of HCT116 without oncogenic beta-catenin – human colon tumor cells, pilot screen (AID 823;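 active means cell viability at or below a set limit in both duplicate runs, the limit being the all-compound median minus 4 SD, cut at about 23% in these data, passing the limit was not always enough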;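 further: 0% = wells killed by 20 µM Hyamine and 100% = untreated DMSO cell wells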). The conditions noted are these: HCT116 beta-catenin knockout viability, CellTiter-Glo, 60 h; at 10 µM; stronger effect = lower value.
A short description of assay [13]: viability of PTEN-null HCT116 cells – cell-based, HCT116 clonal line, CellTiter-Glo, pilot screen (AID 824;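 active means viability at or below 27.92% in each of two runs, the all-compound median minus 4 SD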;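 further: 0% = 20 µM Hyamine control and 100% = vehicle cell control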). The note with it: HCT116 PTEN-deleted viability, 60 h, at 10 µM, stronger effect = lower value.
Assay [14] is described as follows: RAM pathway blockade in budding yeast – dse1pr::URA3 reporter, 5-FOA selection, pilot screen (AID 869;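 active means inhibition over a set limit, the all-compound mean plus 3 SD, in both replicate runs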;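 further: 0% = DMSO wells with no growth and 100% = 10 µM 1-NA-PP1 with full growth; RAM network block rescues cells from 5-FOA so hits raise OD615 growth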). The conditions noted are these: S. cerevisiae dse1pr::URA3 5-FOA growth, OD615, 2 d; at 10 µM; stronger effect = higher value; strain carries analog-sensitive mutant Cbk1 kinase.
Assay [15] in a line: RAM signaling pathway blockade in yeast – S. cerevisiae, Pdr1DBD-CYC8 efflux-inhibited sensitized strain, primary screen (AID 1298;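 active means RAM network inhibition above 8.4% in each of two replicates, 3 SD over the compound average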;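 further: 0% = DMSO untreated cells without growth and 100% = 10 µM 1-NA-PP1 full growth; higher means more yeast growth rescued from 5-FOA killing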). The conditions noted are these: S. cerevisiae cbk1-as DSE1-URA3 strain, 5-FOA growth OD615, 2 d; at 50 µM; stronger effect = higher value.
Where [16] appears, read: H69AR cells + 2 uM doxorubicin, measured here: viability with 2 uM doxorubicin, stronger effect = lower value.
Where [17] appears, read: H69AR cells, compound alone cytotoxicity.

For the compound `CCOc1cc(C2CC(=O)N3CN(C4CCCCC4)CSC3=C2C#N)ccc1O` (stereo not given), the viability is 85% in [1]; 85% (inactive) in [3]; 113% (inactive) in assay [4]; 87.3% (inactive) in [5]; 101% in [6] (setting [16]); 87.3% in [6] (setting [17]). Further, the values for the viability in assay [12] and in [13] were 105% (inactive) and 95.1% (inactive), respectively. Further, the Her2 level in assay [2] is 108% (inactive). For the same compound, in assay [6] (H69AR cells + 2 uM doxorubicin), the differential viability (reversal) was -13.7% (inactive). Moreover, the inhibition in assay [7] is 1.92% (inactive); in assay [8], 2% (inactive); in [14], 0.17% (inactive). The results for the growth inhibition in assay [9] and in [10] were 41.6% (active) and 76% (active), respectively. Moreover, the viability increase in [11] was -4.1% (inactive). In addition, in assay [15], the RAM network inhibition is 2.85% (inactive).

As to `O=C1c2ccccc2C(Nc2cccnc2)N1Cc1ccccc1Cl` (stereo not given), the viability in assay [1] was 93%; in assay [3], 93% (inactive); in [4] it was 94.9% (inactive); in assay [5], 86.3% (inactive); in assay [6] (setting [16]), 102%; in assay [6] (setting [17]), 86.3%. Further, the results for the viability in assay [12] and in assay [13] were 102% (inactive) and 99.2% (inactive), respectively. In addition, the Her2 level in assay [2] was 91% (inactive). Also, the differential viability (reversal) in assay [6] (H69AR cells + 2 uM doxorubicin) was -16% (inactive). Also, the inhibition was -3.2% (inactive) in assay [7], -3.5% (inactive) in assay [8] and 0.17% (inactive) in assay [14]. Also, the growth inhibition is -5.58% (inactive) in assay [9] and 10.4% (inactive) in assay [10]. Besides, the viability increase in assay [11] is -3.57% (inactive). Also, the RAM network inhibition in assay [15] is 0.57% (inactive).

Regarding `Cn1c(=O)cc(NCCc2ccccc2)[nH]c1=O`, the viability in assay [1] is 97%; in assay [3], 97% (inactive); in assay [4] it was 50.3% (inactive); in assay [5], 42.9% (active); in [6] (setting [16]), 80.2%; in assay [6] (setting [17]), 42.9%. The viability in [12] was 87.5% (inactive); in [13], 88.3% (inactive). Besides, the Her2 level in assay [2] was 93.5% (inactive). For the same compound, the differential viability (reversal) in assay [6] (H69AR cells + 2 uM doxorubicin) was -37.3% (inactive). Moreover, the inhibition was -1.82% (inactive) in [7], -8.36% (inactive) in assay [8] and 0.595% (inactive) in assay [14]. For the same compound, the values for the growth inhibition in [9] and in [10] were -9.86% (inactive) and 2.05% (inactive), respectively. Also, the viability increase in [11] was -5.4% (inactive). In addition, the RAM network inhibition in assay [15] is 3.06% (inactive).

As for `COc1ccccc1N1C(=O)CCC1(C#N)c1ccccc1` (stereo not given), the viability in assay [1] is 97%; in assay [3] it was 97% (inactive); in [4], 104% (inactive); in [5], 117% (inactive); in [6] (setting [16]), 96.9%; in [6] (setting [17]), 117%. Besides, the viability in assay [12] is 108% (inactive); in [13], 99.7% (inactive). In addition, in [2], the Her2 level is 102% (inactive). Further, the differential viability (reversal) in [6] (H69AR cells + 2 uM doxorubicin) is 20.5% (inactive). In addition, the inhibition in assay [7] is 0.68% (inactive); in assay [8] it was -3.49% (inactive); in assay [14], 1.52% (inactive). Moreover, the growth inhibition in assay [9] is -7.28% (inactive); in assay [10], 0.615% (inactive). In addition, in assay [11], the viability increase was -1.56% (inactive). In addition, the RAM network inhibition in assay [15] is 2.81% (inactive).

Turning to `COc1ccc(C2CC(c3ccc(OC)cc3)n3nc(N)nc3N2)cc1` (stereo not given), the viability is 97.5% in [1]; 97.5% (inactive) in assay [3]; 88% (inactive) in assay [4]; 82.2% (inactive) in assay [5]; 85.1% in assay [6] (setting [16]); 82.2% in assay [6] (setting [17]). The results for the viability in assay [12] and in [13] were 105% (inactive) and 98.1% (inactive), respectively. In addition, the Her2 level in [2] is 98% (inactive). The differential viability (reversal) in [6] (H69AR cells + 2 uM doxorubicin) is -2.91% (inactive). The inhibition in assay [7] is 0.77% (inactive); in assay [8], 0.17% (inactive); in [14], 1.62% (inactive). Also, the figures for the growth inhibition in assay [9] and in assay [10] were 7.76% (inactive) and 16.3% (inactive), respectively. Further, in assay [11], the viability increase is 0.09% (inactive). Also, the RAM network inhibition in [15] is 3.07% (inactive).
